Results on 39 molecules are retold here after PubChem BioAssay (NCI).

The panel holds about 83,000 compounds, 20% with a hit somewhere; the sample as a whole holds those more often.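 Treatment: one concentration, 48 hours, 96-well format. Scoring: percent growth, with anything below 10 considered active.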 Values without a mark were called inactive. Active and inactive are the calls of the source.

The subject of the first test is NCI-H23 lung. The test can be described thus: NCI-60 one-dose screen, 48 h (100 = growth as untreated, 0 = no growth, -100 = all killed). Particulars: 10 µM.
`CCOC(=O)c1ccc(NC(=S)P(=O)(c2ccccc2)c2ccccc2)cc1`: the growth was 102%.
As to `COCCOC(=O)c1ccc(C(C)C)cc1`, the growth is 102%.
The same measure, in the same setting: to `CCCC(C)OCC(=O)O` (configuration not stated) belongs 109%; to `O=c1[nH][nH]c(=O)c2cc([N+](=O)[O-])ccc12`, 101%.
Turning to `O=[N+]([O-])c1ccc(N=Nc2ccc(O)c3ccccc23)cc1`, the growth is 6.51% (active).
Same read-out and setting: under `CCCCCCCCO` stands 97.5%; under `Cn1cnc2nc(Cl)nc(Cl)c21`, 40.6%; under `OCC(O)C(O)C(O)C(O)/C=N/O` (configuration not stated), 101%.
Still for that read-out and setting: under `O=C(O)COCC(=O)O` stands 105%; under `Cc1ccc(S(=O)(=O)O)c(C)c1`, 105%.
Same read-out and setting: to `NC(=S)N/N=C/c1ccc(N)cc1` belongs 89.5%.
Turning to `O=c1[nH]nc(SC2CCCCC2)c(=O)[nH]1`, the growth was 91.3%.
Take `CC1CC(O)C2C3(C)CCCC2(COC3=O)C12CCC1(CCOC1=O)O2` (configuration not stated): the growth is 109%.
As to `S=C1CCCCCN1`, the growth is 105%.
`CC1CCCCN1C(=S)Nc1ccc(S(=O)(=O)N2CCCCC2)cc1` (configuration not stated): the growth was 104%.
Same read-out and setting: to `COc1cc(C2c3cc4c(cc3C3OC(=O)C2C3CO)OCO4)cc(OC)c1OC` (configuration not stated) belongs 14.7%; to `CCCCOC(=O)c1ccc(C(C)C)cc1`, 98.2%; to `NCCCN`, 112%.
As for `O=C(O)CCCC(=O)O`, the growth is 95.3%.
With `COc1ccc(-c2cc3c(nn2)-c2ccccc2C3=O)cc1`, the growth was 68.5%.

A further test has as its system NCI-H322M lung. Described as above. Particulars: 10 µM.
For the molecule `CCNc1nc2c(cnn2C)c(=O)[nH]1`, the growth was 95.5%.
The same measure, in the same setting: to `O=[N+]([O-])c1cccc(N=Nc2ccc(O)cc2O)c1` belongs 95.9%.
On the same count and under the same terms, under `CC(=O)/C(Cc1ccccc1)=N/O` stands 105%.
As to `O=[N+]([O-])c1ccccc1N=Nc1ccc(O)cc1O`, the growth was 107%.
The same measure, in the same setting: to `CCn1c(=O)n(C)c2c(=O)n(C)c(=O)n(C)c21` belongs 105%; to `O=P(O)(O)OCC(O)CO` (configuration not stated), 107%.
On the same count and under the same terms, to `CCCCCCCCCCC1CO1` (configuration not stated) belongs 109%; to `CC(=O)OCCO`, 102%; to `CC(=O)OCC(=O)[C@@]1(O)CC[C@H]2[C@@H]3CC[C@@H]4C[C@H](O)CC[C@]4(C)[C@H]3C(=O)C[C@@]21C`, 131%.
With `COc1cc2c3cc1Oc1c(OC)c(OC)cc4c1C(Cc1ccc(O)c(c1)Oc1ccc(cc1)CC3N(C)CC2)N(C)CC4` (configuration not stated), the growth was 44.6%.
As to `COc1cccc(/C=N/NC(=S)NC2CC3CCC2C3)c1O` (configuration not stated), the growth was 62.2%.
The same measure, in the same setting: to `O=S(=O)(Cc1ccccc1)c1ccccc1` belongs 118%; to `COc1cc2nn(-c3ccccc3N)nc2cc1OC`, 97.1%; to `CC1C(=O)c2ccccc2CC1C(=O)O` (configuration not stated), 99.5%.
Regarding `O=[N+]([O-])c1ccc(S(=O)(=O)NN=C2CCCCC2)cc1`, the growth is 108%.
For the molecule `CC(=O)c1ccc(N=C(C#N)C2=C(O)c3ccccc3C2=O)cc1`, the growth is 100%.
Same read-out and setting: under `CNc1nc(NC)c2cn[nH]c2n1` stands 116%; under `CC(=Nc1ccccc1)C1=C(O)C(Cc2cccc(F)c2)NC1=O` (configuration not stated), 31.8%; under `CCOC(=O)c1ccc(NC(=S)P(=O)(c2ccccc2)c2ccccc2)cc1`, 94.7%.
Still for that read-out and setting: to `COCCOC(=O)c1ccc(C(C)C)cc1` belongs 98.2%.
The same measure, in the same setting: to `CCCC(C)OCC(=O)O` (configuration not stated) belongs 96.8%; to `O=c1[nH][nH]c(=O)c2cc([N+](=O)[O-])ccc12`, 123%.
Regarding `O=[N+]([O-])c1ccc(N=Nc2ccc(O)c3ccccc23)cc1`, the growth was 79.3%.
Regarding `CCCCCCCCO`, the growth was 108%.
On the same count and under the same terms, to `Cn1cnc2nc(Cl)nc(Cl)c21` belongs 34.1%.
Take `OCC(O)C(O)C(O)C(O)/C=N/O` (configuration not stated): the growth was 103%.
On the same count and under the same terms, under `O=C(O)COCC(=O)O` stands 97.6%; under `Cc1ccc(S(=O)(=O)O)c(C)c1`, 96.7%.
Still for that read-out and setting: to `NC(=S)N/N=C/c1ccc(N)cc1` belongs 99.4%; to `O=c1[nH]nc(SC2CCCCC2)c(=O)[nH]1`, 96.8%; to `CC1CC(O)C2C3(C)CCCC2(COC3=O)C12CCC1(CCOC1=O)O2` (configuration not stated), 117%.
Same read-out and setting: under `CCOc1ccc(Br)cc1/C=N\N=C\c1cc(Br)ccc1OCC` stands 111%.
In the case of `S=C1CCCCCN1`, the growth is 99.5%.
`CC1CCCCN1C(=S)Nc1ccc(S(=O)(=O)N2CCCCC2)cc1` (configuration not stated): the growth was 118%.
Still for that read-out and setting: to `COc1cc(C2c3cc4c(cc3C3OC(=O)C2C3CO)OCO4)cc(OC)c1OC` (configuration not stated) belongs 36.9%.
Still for that read-out and setting: to `CCCCOC(=O)c1ccc(C(C)C)cc1` belongs 96.3%; to `NCCCN`, 108%.
In the case of `O=C(O)CCCC(=O)O`, the growth was 98.9%.
Take `COc1ccc(-c2cc3c(nn2)-c2ccccc2C3=O)cc1`: the growth is 65.6%.

Another test relates to HOP-62 NSCLC. The test is described as above. Particulars: 10 µM.
Take `CCNc1nc2c(cnn2C)c(=O)[nH]1`: the growth is 101%.
Same read-out and setting: to `O=[N+]([O-])c1cccc(N=Nc2ccc(O)cc2O)c1` belongs 103%; to `CC(=O)/C(Cc1ccccc1)=N/O`, 98.4%; to `O=[N+]([O-])c1ccccc1N=Nc1ccc(O)cc1O`, 106%.
The same measure, in the same setting: under `CCn1c(=O)n(C)c2c(=O)n(C)c(=O)n(C)c21` stands 97.2%; under `O=P(O)(O)OCC(O)CO` (configuration not stated), 104%; under `CCCCCCCCCCC1CO1` (configuration not stated), 95.1%.
Turning to `CC(=O)OCCO`, the growth is 109%.
Same read-out and setting: under `CC(=O)OCC(=O)[C@@]1(O)CC[C@H]2[C@@H]3CC[C@@H]4C[C@H](O)CC[C@]4(C)[C@H]3C(=O)C[C@@]21C` stands 105%.
Turning to `COc1cc2c3cc1Oc1c(OC)c(OC)cc4c1C(Cc1ccc(O)c(c1)Oc1ccc(cc1)CC3N(C)CC2)N(C)CC4` (configuration not stated), the growth is 4.33% (active).
Still for that read-out and setting: to `COc1cccc(/C=N/NC(=S)NC2CC3CCC2C3)c1O` (configuration not stated) belongs 39.6%.
Take `O=S(=O)(Cc1ccccc1)c1ccccc1`: the growth is 104%.
For `COc1cc2nn(-c3ccccc3N)nc2cc1OC`, the growth is 103%.
`CC1C(=O)c2ccccc2CC1C(=O)O` (configuration not stated): the growth is 105%.
Take `O=[N+]([O-])c1ccc(S(=O)(=O)NN=C2CCCCC2)cc1`: the growth is 99.5%.
For the molecule `CC(=O)c1ccc(N=C(C#N)C2=C(O)c3ccccc3C2=O)cc1`, the growth is 100%.
On the same count and under the same terms, to `CNc1nc(NC)c2cn[nH]c2n1` belongs 104%; to `CC(=Nc1ccccc1)C1=C(O)C(Cc2cccc(F)c2)NC1=O` (configuration not stated), 28.9%; to `CCOC(=O)c1ccc(NC(=S)P(=O)(c2ccccc2)c2ccccc2)cc1`, 105%.
Same read-out and setting: under `COCCOC(=O)c1ccc(C(C)C)cc1` stands 80.3%.
`CCCC(C)OCC(=O)O` (configuration not stated): the growth is 111%.
For the molecule `O=c1[nH][nH]c(=O)c2cc([N+](=O)[O-])ccc12`, the growth was 102%.
Turning to `O=[N+]([O-])c1ccc(N=Nc2ccc(O)c3ccccc23)cc1`, the growth is 75.2%.
The same measure, in the same setting: to `CCCCCCCCO` belongs 99.6%; to `Cn1cnc2nc(Cl)nc(Cl)c21`, 8.69% (active).
The same measure, in the same setting: to `OCC(O)C(O)C(O)C(O)/C=N/O` (configuration not stated) belongs 83.5%; to `O=C(O)COCC(=O)O`, 103%.
Regarding `Cc1ccc(S(=O)(=O)O)c(C)c1`, the growth is 94.5%.
The same measure, in the same setting: under `NC(=S)N/N=C/c1ccc(N)cc1` stands 97%; under `O=c1[nH]nc(SC2CCCCC2)c(=O)[nH]1`, 93.7%; under `CC1CC(O)C2C3(C)CCCC2(COC3=O)C12CCC1(CCOC1=O)O2` (configuration not stated), 111%.
On the same count and under the same terms, under `CCOc1ccc(Br)cc1/C=N\N=C\c1cc(Br)ccc1OCC` stands 108%; under `S=C1CCCCCN1`, 92.9%.
Still for that read-out and setting: under `COc1cc(C2c3cc4c(cc3C3OC(=O)C2C3CO)OCO4)cc(OC)c1OC` (configuration not stated) stands 28.5%; under `CCCCOC(=O)c1ccc(C(C)C)cc1`, 85.4%; under `NCCCN`, 99.4%.
With `O=C(O)CCCC(=O)O`, the growth was 97.7%.
Regarding `COc1ccc(-c2cc3c(nn2)-c2ccccc2C3=O)cc1`, the growth is -14.4% (active).
